From PubChem
Most compounds without a hit are left out; they make up all but 12% or so of the library.
SARS PLP yeast – blocks SARS-CoV papain-like protease in a yeast assay; 330,000 tested, 0.19% active; S. cerevisiae expressing SARS-CoV PLpro, growth rescue; Potency, µM (series often up to 32.9 µM), without a hit: at the top dose activity, positive = growth rescue, usual class: activators; calls by dose curve; also: 0% is about no effect; nearly all actives have a fitted effect of over 55% in size
Pf growth 48h – inhibits P. falciparum growth in the first generation, 48 h | P. falciparum luciferase growth in erythrocytes, 48 h | Potency, µM (titrated, usually from 28.7 µM), without a hit: top-dose activity change, negative = inhibition, most hits filed as inhibitors | 310,000 tested, 5.9% active | AID 504832; also: % is scaled to controls: 0 for no effect and ±100 for the full control effect
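First compound was added to culture medium, then infected red cells at 0.1% parasitemia and 2% hematocrit (final). After incubation at 37 C under 5% CO2, luciferase detection reagent was dispensed and light output recorded.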
Pf growth 96h – P. falciparum growth inhibition at 96 hour, primary screen for plastid delayed-death inhibitors; P. falciparum luciferase reporter growth, 96 h; 320,000 tested, 6.9% active; Potency, µM (highest dose often 28.7 µM), without a hit: top-dose activity change, negative = inhibition, hits mostly inhibitors; AID 504834; also: % is scaled to controls: 0 for no effect and ±100 for the full control effect
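Luminescence readout: decreased luciferase signal marks inhibited growth of reporter-expressing P. falciparum in infected red cells (2% hematocrit, 0.05% parasitemia final), exposed to compound two generations (96 h, 37 C, 5% CO2).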
AmpC no deterg – inhibitors of E. coli AmpC beta-lactamase without detergent. P00811. AmpC nitrocefin hydrolysis, absorbance 480 nm, 0.0001% Triton. Potency, µM (top dose mostly 57.1 µM), for inactives: at the top dose activity change, negative = inhibition, most hits filed as inhibitors. 330,000 tested, 0.52% active. AID 485341;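 also: plate controls were no compound for no effect and no enzyme for full effect; nearly all actives have a fitted effect of over 20% in size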
Target sequence (P00811 whole entry, looked up): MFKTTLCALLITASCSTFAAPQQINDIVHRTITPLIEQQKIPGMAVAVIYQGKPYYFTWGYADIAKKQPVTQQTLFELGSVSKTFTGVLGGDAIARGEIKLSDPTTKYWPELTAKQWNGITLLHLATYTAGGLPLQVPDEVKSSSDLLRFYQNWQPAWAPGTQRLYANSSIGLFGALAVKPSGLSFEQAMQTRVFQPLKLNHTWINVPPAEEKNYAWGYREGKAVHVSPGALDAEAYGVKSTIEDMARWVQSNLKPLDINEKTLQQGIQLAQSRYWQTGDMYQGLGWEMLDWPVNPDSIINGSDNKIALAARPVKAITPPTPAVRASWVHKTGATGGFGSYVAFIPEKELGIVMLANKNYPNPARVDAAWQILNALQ
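AmpC (5.3 nM in the dispensed reagent) in 20 mM phosphate pH 7.0 with 0.01% (detergent screen) or 0.0001% Triton X-100 was preincubated with compounds for 15 min at room temperature. Nitrocefin was then added from an 800 uM solution, and hydrolysis was followed at 480 nm.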
Sm TGR inh – blocks Schistosoma mansoni thioredoxin glutathione reductase; Q962Y6; purified TGR, DTNB reduction, TNB absorbance 405 nm; Potency, µM (doses to about 114 µM), inactives show at the highest dose activity change, negative = inhibition, actives largely listed as inhibitors; 360,000 tested, 3% active; AID 485364; also: % is scaled to controls: 0 for no effect and ±100 for the full control effect; nearly all actives have a fitted effect of over 60% in size
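Kinetic colorimetric format: TGR-catalysed, NADPH-driven DTNB reduction monitored via TNB absorbance. Enzyme dispensed at 20 nM; compound exposure 15 min at room temperature before reaction start.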
AmpC detergent – blocks E. coli AmpC beta-lactamase in detergent assay | P00811 | AmpC hydrolysis of nitrocefin, absorbance 480 nm, 0.01% Triton | Potency, µM (series often up to 114 µM), inactives show at the top dose activity change, negative = inhibition, hits mostly inhibitors | 370,000 tested, 0.041% active | AID 485294;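 also: 0% = no-compound wells and -100% = no-enzyme wells; nearly all actives have a fitted effect of over 25% in size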
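AmpC (5.3 nM in the dispensed reagent) in 20 mM phosphate pH 7.0 with 0.01% (detergent screen) or 0.0001% Triton X-100 was preincubated with compounds for 15 min at room temperature. Nitrocefin was then added from an 800 uM solution, and hydrolysis was followed at 480 nm.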
* = called active by the depositor; ? = inconclusive; nt = not tested or not shown; [ ] = another dose, or the depositor's remark. Unless noted, calls follow the shape of the dose curve; as a rule, active = well fitted curve in the direction sought with a large enough effect; inconclusive = small, poorly fitted or top-dose-only effect, or another doubt; inactive = no such curve, though single readings can be large; an effect the other way counts as inactive or inconclusive. Potency is read from the fitted curve at half-maximal effect.

SMILES	SARS PLP yeast	Pf growth 48h	Pf growth 96h	AmpC no deterg	Sm TGR inh	AmpC detergent
CC(C(=O)NC1CCCc2ccccc21)N1C(=O)C2CCCCC2C1=O (configuration not stated)	0.5%	-1.9%	-3.7%	-16.8%	-0.6%	-3.2%
COc1ccc(C(c2nnnn2CCc2ccccc2)N2CCN(C3CCCC3)CC2)cc1 (configuration not stated)	3.3%	8.0%	-4.8%[5.75 µM]	5.2%	-7.2%	?
CN(C)S(=O)(=O)c1cccc(NC(=S)NCCCn2ccnc2)c1	1.5%	4.3%	-5.1%	-33.6%	50.1µM*	-1.9%
COc1ccc(/C=C/C(=O)N(C(C)C)C(C)C)cc1Br	3.9%	6.57µM*	?	47.9%	-2.9%	-2.0%
CCOC(=O)c1c(Oc2ccc(C(=O)OC)cc2)nnc(-c2ccccc2)c1-c1ccccc1	nt	nt	nt	nt	3.3%	10.8%
O=C(COC(=O)/C=C/c1cccc(F)c1)NC1CCCCCC1	6.3%	nt	nt	-15.4%	nt	nt
C=CCNC(=S)NNC(=O)c1cc(O)ccc1O	-0.5%	12.2%	4.65µM*	-38.7%	-28.6%	2.0%
Cc1ccnc(NC(=O)C2CCC(CNc3c(N4CCCC4)c(=O)c3=O)CC2)c1 (configuration not stated)	5.9%	-6.3%	-25.6%	2.24µM*	-0.7%	?
COc1ccc(-n2cnc3cc(NC(=O)c4ccco4)ccc32)cc1	-2.1%	nt	2.33µM*	-20.4%	6.0%	2.9%
Cc1cc(C)c2c(N)c3ccccc3nc2n1	-8.0%	14.7µM*	106.1%	-23.2%	8.3%	-2.4%
COc1ccc(-c2nnn(Cc3ccccc3)n2)cc1	2.2%	42.4%	13.1µM*	-10.3%	12.9%	1.0%
CCCc1cc(=O)[nH]c(SCC(=O)Nc2cc(S(=O)(=O)N3CCOCC3)ccc2Cl)n1	2.6%	nt	nt	-27.2%	nt	nt
On1ccccc1=S	nt	0.828µM*	0.586µM*	-41.7%	-30.7%	?
Clc1ccc(SCCn2ccnc2)cc1	-2.2%	-17.1%	13.1µM*	-19.1%	1.8%	-15.0%
CC(=O)Nc1ccc2nc(C)n(Cc3ccc(Cl)cc3)c(=O)c2c1	-27.9%	4.8%	-3.3%	41.1%	-7.9%	-11.0%
CC(C)(C)C(=O)C(Oc1ccc(Cl)cc1)n1ccnc1 (configuration not stated)	nt	-6.9%	12µM*	nt	nt	nt
O=C(N/N=C/c1ccc([N+](=O)[O-])o1)c1cc2ccccc2o1	-7.6%	?	?	-24.1%	?	-4.3%
CC(=O)Nc1ccc(NC(=O)C/C(C)=N/NC(N)=S)cc1	11.2µM*	?	1.85µM*	-25.0%	-8.8%	-9.6%
Cc1ccc(-n2c(SCC(=O)Nc3cc(C)on3)nc3c(c2=O)SC(C)C3)cc1 (configuration not stated)	3.2%	0.828µM*	?	-12.4%	-5.2%	?
CCOc1ccc(-c2cc3c(=O)n(CC(=O)NCc4ccc(F)cc4)ccn3n2)cc1	nt	nt	nt	nt	-0.1%	10.9%
Cc1nn(-c2ccccc2)c(N2CCCC2)c1/C=N/NC(=O)c1cc(-c2cccnc2)nc2ccccc12	-4.5%	11.7µM*	?	98.4%	-7.5%	-5.9%
C#CCOCCOCCOCCNc1nc(N2CCN(C(=O)CCCCCCCCCCNC(=O)Cn3cc(CCCCCN)nn3)CC2)nc(N2CCN(C(=O)CCCCCCCCCCNC(=O)[C@@H]([C@H](C)O)n3cc(C)nn3)CC2)n1	-4.6%	0.329µM*	0.522µM*	297.4%	?	-0.5%
O=C(CCCC(=O)c1ccc(F)cc1)c1ccc(F)cc1	-0.8%	nt	168.6%	-10.0%	-1.1%	-15.4%
Cc1ccccc1N(C(=O)Cc1c[nH]c2ccccc12)C(C(=O)NC1CCCCC1)c1ccco1 (configuration not stated)	-2.2%	?	-4.3%	-51.7%	-1.0%	-8.8%
COc1ccc(N2CCN(C(=O)CCS(=O)(=O)c3cccc4nsnc34)CC2)cc1	-21.3%	-25.3%	-9.8%	2.6%	?	-13.9%
SMILES	SARS PLP yeast	Pf growth 48h	Pf growth 96h	AmpC no deterg	Sm TGR inh	AmpC detergent
Cc1ccc(C(C(=O)NCc2ccco2)N(CCc2ccccc2)C(=O)Cn2nnc3ccccc32)o1 (configuration not stated)	-6.0%	13.1µM*	nt	15.2%	-22.8%	-17.3%
COc1cc([C@H]2c3cc4c(cc3[C@@H](O[C@H]3O[C@H]5CO[C@@H](C)O[C@H]5[C@@H](O)[C@@H]3O)[C@@H]3COC(=O)[C@H]23)OCO4)cc(OC)c1O	nt	13.5µM*	13.5µM*	nt	nt	nt
COC(=O)COc1cc(Cl)c(C=O)cc1OC	-0.7%	0.0%	?	-11.8%	8.2%	5.3%
O=C(NCCCN1CCOCC1)C1CCC(=O)N1CCc1ccccc1 (configuration not stated)	-1.3%	nt	-4.9%	-14.1%	89.1µM*	?
Cc1c(C(=O)N2CCN(C)CC2)oc2ccc(S(=O)(=O)N3CCOCC3)cc12	6.8%	-20.6%	8.28µM*	-3.8%	0.7%	-3.7%
Cc1cccc(CN2CCc3c([nH]c4ccccc34)C2CC(C)C)n1 (configuration not stated)	2.0%	9.28µM*	10.4µM*	-5.1%	-2.8%	5.7%
CCn1c(SCC(=O)Nc2cc(C)on2)nc2c(c1=O)SC(C)C2 (configuration not stated)	-4.0%	?	nt	-3.2%	4.8%	2.7%
CCC1CCCCN1CCCNS(=O)(=O)c1ccc2c(c1)oc(=O)n2C (configuration not stated)	nt	11.7µM*	2.94µM*	0.2%	-5.2%	0.4%
O=C(C1CCN(S(=O)(=O)c2cccc3nsnc23)CC1)N1CCN(c2ccccc2F)CC1	7.5%	-2.7%	2.62µM*	66.4%	-20.8%	-5.9%
CN(C)S(=O)(=O)c1ccc(C(=O)OCC(=O)c2ccc(OC(F)F)cc2OC(F)F)cc1	1.9%	-9.6%	-6.6%	-15.8%	7.9%	-14.1%
CN(C)C(=O)c1ccc(Nc2nc(-c3cccs3)nc3ccccc23)cc1	-3.8%	10.4µM*	10.4µM*	34.7%	4.5%	1.7%
